Screen size: about 360,000 compounds; about 700 (0.19%) were called active.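 The calls were made as follows: active = activation above the run's mean over test compounds plus 3 SD (cut at about 23% in these data); inactive = the rest.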 What follows is part of a selection rich in actives, with near analogues and random picks from the rest.
The compounds below were run against Muscarinic acetylcholine receptor M5 (Homo sapiens) (UniProt P08912) (assay: CHRM5 activators raising intracellular calcium – CHO-K1 cells, Fluo-8 calcium fluorescence, primary screen (AID 624037;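 also: signal is peak over basal fluorescence ratio across the kinetic read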)). Conditions: CHO-K1 hM5 cells, at 3 µM, stronger effect = higher value, 0% DMSO wells, 100% maximal acetylcholine response.
Sequence of Muscarinic acetylcholine receptor M5 (Homo sapiens) (P08912 whole entry, looked up): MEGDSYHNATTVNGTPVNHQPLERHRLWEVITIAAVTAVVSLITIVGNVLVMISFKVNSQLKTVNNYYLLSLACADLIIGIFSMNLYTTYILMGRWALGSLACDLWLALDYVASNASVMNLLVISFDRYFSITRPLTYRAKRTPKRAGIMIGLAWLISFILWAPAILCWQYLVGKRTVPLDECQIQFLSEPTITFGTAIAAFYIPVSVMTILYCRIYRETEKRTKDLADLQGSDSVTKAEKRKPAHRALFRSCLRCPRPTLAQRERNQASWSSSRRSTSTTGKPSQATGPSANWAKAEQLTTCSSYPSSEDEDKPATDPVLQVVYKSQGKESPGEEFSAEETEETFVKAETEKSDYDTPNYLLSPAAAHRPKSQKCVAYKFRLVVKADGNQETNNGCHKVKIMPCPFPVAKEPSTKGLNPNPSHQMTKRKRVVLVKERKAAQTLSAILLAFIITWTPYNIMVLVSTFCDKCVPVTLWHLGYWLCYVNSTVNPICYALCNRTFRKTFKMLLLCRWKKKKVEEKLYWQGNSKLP

activation, active:
Cc1ccccc1NC(=S)NC(=O)Cc1ccc(Cl)cc1 25.7%
Cc1ccc(O)c(NC(=S)NC(=O)COc2ccc(Br)cc2)c1 31.2%
CCN(CC)CCCC(C)n1c2nc(=O)[nH]c(=O)c-2nc2cc(Cl)ccc21 (centres undefined) 438%
CN(C)c1ccc(/C=C2\NC(=S)N(Cc3ccccc3)C2=O)cc1 41.4%
Cc1nc(C(=O)NCc2ccccc2)sc1C1(C)CC(c2cccnc2)=NO1 (centres undefined) 25.4%
Nc1c(C(=O)c2cccs2)sc2nsc(SCCN3CCCCC3)c12 121%
CC(C[N+](C)(C)C)OC(N)=O (centres undefined) 96.3%

activation, inactive:
CCCS(=O)(=O)N1CCN(C(=O)c2cccs2)CC1 2.49%
O=C(O)c1ccn(COc2ccc(Br)cc2)n1 -0.71%
Cc1ccc(C)c(NC(=O)c2ccc(OC(=O)c3ccco3)cc2)c1 -2.18%
C=CCNc1nnc(SCC(=O)N2CCCCC2)c2ccccc12 -0.35%
CCOC(=O)Cn1c(=O)oc2cc(S(=O)(=O)NCC3CCCO3)ccc21 (centres undefined) 1.72%
O=C(COc1nc2ccccc2nc1N1CCOCC1)NCC(F)(F)F -2.71%
Cc1cc(NC(=O)Nc2ccccc2[N+](=O)[O-])no1 -2.19%
Cc1cccc(C)c1NC(=O)CNC(=O)Cc1ccc(Br)cc1 -2.94%
CCCn1nc2cc(C(=O)NCc3ccccc3)ccc2c1OCC -0.79%
O=C1C(Sc2cccc(F)c2)=C[C@@]2(O)CC[C@@H](O)[C@]1(Sc1cccc(F)c1)[C@H]2O -1.89%
O=C(Cn1nc(Cc2cccnc2)c2ccccc2c1=O)NCC1CCCO1 (centres undefined) 1.65%
C=CC[n+]1c(-c2ccc(C)cc2)csc1NNC(=O)Nc1ccccc1 0.82%
Cc1c(C(=O)NCc2ccc(C#N)cc2)sc(=O)n1Cc1ccc(C(=O)N(C)C)cc1 0.99%
O=C(/C=C/Nc1ccc(S(=O)(=O)Nc2cnc3ccccc3n2)cc1)c1cccnc1 -3.4%
CCC(C)(C)NC(=O)CN(C(=O)CCC(=O)Nc1nccs1)c1ccc2c(c1)OCO2 -2.1%
CC(NC(=O)c1ccco1)c1ccc2c(c1)OCO2 (centres undefined) -1.73%
Cc1cc(C)c2c(c1)cc(C)c1nnc(SCC(=O)Nc3cc(C)on3)n12 3.15%
CCc1sc(C(=O)N2CCN(CC(=O)Nc3cccc(F)c3)CC2)cc1C -3.37%
Cn1c(=O)[nH]c(=O)c2c1[nH]c(=S)n2Cc1ccccc1 -2.82%
CCC1CCCCN1S(=O)(=O)Cc1ccccc1Cl (centres undefined) -4.8%
COc1ccc(OC)c(CN2C(=O)CCC2(C)c2nnnn2Cc2ccccc2)c1 (centres undefined) 2.06%
CN(C)c1cc(N)c2ccccc2n1 (tested in a mixture with another compound) -6.58%
COc1ccc(C(=O)NC(Cc2ccc(OC(=O)c3ccc(OC)cc3)cc2)C(=O)O)cc1 (centres undefined) 0.61%
CCCCCCCCNS(=O)(=O)CCNC1CCCCC1 2.22%
O=C(NC(=S)Nc1ccc(Cl)cc1Cl)C1CC1 -3.08%
CCC(=O)c1ccc(OCC(=O)N(CC)CC2COc3ccccc3O2)cc1 (centres undefined) -1.18%
O=[N+]([O-])/C=C1\CCCCCN1 -0.84%
CCOc1ccc(C(=O)NC(=S)Nc2ccc(N3CCOCC3)c(Cl)c2)cc1[N+](=O)[O-] -0.99%
CCOc1ccc(NC(=O)CN(C)C(=O)COc2cccc(CC)c2)cc1OCC -0.57%
Cc1ccccc1C(=O)NCCN=C1NS(=O)(=O)c2ccccc21 -1.12%
Cc1cc(C)cc(NC(=O)N(C)Cc2ccccc2)c1 -2.57%
Cc1ccc2c(c1)C(O)(CC(=O)c1cccc(-n3cccc3)c1)C(=O)N2 (centres undefined) 3.01%
COc1ccc(SCCN2CCN(CC(C)C)CCC2=O)cc1 1.8%
CCn1c(CNc2ccc(OC)cc2)nnc1SCC(=O)c1ccc(OC)cc1 -9.07%
Cc1ccsc1C(=O)NNC(=O)COc1ccc(Br)cc1 2.78%
O=C(NCc1cccc(Cl)c1)C1=CC=CN2CCS(=O)(=O)N=C12 -4.02%
O=C1c2ccccc2C(=O)N1CCOc1ccc(F)cc1 11.9%
CCCCOC(=O)Nc1nccs1 1.28%
CC(C)C(=O)Nc1ccc2c3c(cccc13)CC2 -5.26%
Clc1ccc(C2=CSC3=Nc4cccc5cccc(c45)N23)cc1 -0.82%
Cc1ccc(CNC(=O)c2cccc3c2C(=O)c2ccc(N4CCC(C)CC4)cc2S3(=O)=O)cc1 4.93%
Cc1nc(-c2ccc(Cl)cc2)sc1C1(C)CC(c2ccccc2F)=NO1 (centres undefined) -0.32%
NS(=O)(=O)c1cccc(NC(=O)CC23CC4CC(CC(Br)(C4)C2)C3)c1 -1.18%
CCOc1ccc(CNC(=O)CCC(=O)N2CCSc3ccccc32)cc1 3.47%
Cc1csc(=O)n1CC(=O)OCC(=O)N(CC(C)C)c1c(N)n(Cc2ccccc2)c(=O)[nH]c1=O 3.34%
O=C(CCN1C(=O)[C@H]2CC=CC[C@H]2C1=O)NCc1nc(-c2ccccc2)no1 0.28%
O=C(O)c1ccc2c(=O)n3c(nc2c1)/C(=C/c1ccc(OC(F)F)cc1OC(F)F)CC3 -3.87%
COc1cccc(-c2cnc3c(NC(C)=O)cc(-c4cc(F)ccc4OC)cn23)c1 -1.59%
O=C1/C(=C/c2ccc3c(c2)OCO3)Oc2cc(OCC(=O)N3CC(O)C[C@H]3C(=O)O)ccc21 (some centres undefined) 0.73%
Cc1nc(C(=O)Nc2ccc(Cl)cc2)sc1C1(C)CC(c2ccccc2)=NO1 (centres undefined) 1.09%
CC(C)(C)OC(=O)C[C@@H]1C/C=C\C[C@@H](CC(=O)NCCO)C(=O)N[C@H](Cc2c[nH]c3ccccc23)COC1=O -0.08%
O=C(Oc1ccc(C(=S)N2CCOCC2)cc1)c1ccc(F)cc1 3.46%

From PubChem BioAssay AID624037 (The Scripps Research Institute Molecular Screening Center, 2012)
